# Screening results: PubChem BioAssay, National Center for Advancing Translational Sciences (NCATS)
# ELG1 DNA repair = blocks ELG1-dependent DNA repair in HEK293T cells | Potency, µM (series often up to 46.1 µM), for inactives: top-dose activity change, negative = inhibition, usual class: inhibitors | AID 504467 | HEK293T ELG1-luciferase reporter, luminescence, 16 h; DNA damage induced by 5-fluorouridine | hit rate 2.3% among 330,000; also: % is scaled to controls: 0 for no effect and ±100 for the full control effect; nearly all actives have a fitted effect of over 55% in size
#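 Overnight (16 hr) co-exposure of 2,000 cells/well to 5-fluorouridine and compound at 37 °C preceded detection. Luciferase was quantified via ONE-Glo luminescence; loss of signal denotes inhibition.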
# NPC1 prom act = activators of NPC1 promoter. Potency, µM (series often up to 9.22 µM), without a hit: at the highest dose activation, actives largely listed as activators. hit rate 2.4% among 320,000. Huh7 NPC1 promoter luciferase reporter, 24 h; also: % of control where 0% means no effect; nearly all actives have a fitted effect of over 60% in size
#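 Stable NPC1-promoter luciferase Huh7 line; cpd (DMSO) 24 h, 37 °C, 5% CO2; Amplite luciferase reagent 10 min RT; luminescence readout. qHTS format.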
# SMN2 splice up = SMN2 splice variant enhancement; Potency, µM (highest dose often 46.1 µM), for the others: at the top dose activity change, positive = activation, hits mostly activators; HEK293 SMN2-luciferase splicing reporter, luminescence, 30-36 h; hit rate 2.8% among 210,000; also: % of control where 0% means no effect; nearly all actives have a fitted effect of over 55% in size
#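 HEK293 cells carry an SMN2 minigene-luciferase reporter in which exon 7 inclusion puts luciferase in frame. Cells were seeded at 2000 cells/well, attached for 10-12 hours, then exposed to compounds for 30-36 hours at 37C before ONE-Glo luminescence.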
# FLuc counter = inhibits or activates purified firefly luciferase, miR-21 counter-screen | AID 588342 | P08659 | hit rate 6.9% among 360,000 | purified FLuc, Km substrates, luminescence inhibition | Potency, µM (titrated, usually from 57.5 µM), inactives show top-dose activity change, negative = inhibition, usual class: inhibitors;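 also: plate controls were vehicle for no effect and reference inhibitor for full effect; nearly all actives have a fitted effect of over 55% in size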
# Target sequence (P08659 whole entry, looked up): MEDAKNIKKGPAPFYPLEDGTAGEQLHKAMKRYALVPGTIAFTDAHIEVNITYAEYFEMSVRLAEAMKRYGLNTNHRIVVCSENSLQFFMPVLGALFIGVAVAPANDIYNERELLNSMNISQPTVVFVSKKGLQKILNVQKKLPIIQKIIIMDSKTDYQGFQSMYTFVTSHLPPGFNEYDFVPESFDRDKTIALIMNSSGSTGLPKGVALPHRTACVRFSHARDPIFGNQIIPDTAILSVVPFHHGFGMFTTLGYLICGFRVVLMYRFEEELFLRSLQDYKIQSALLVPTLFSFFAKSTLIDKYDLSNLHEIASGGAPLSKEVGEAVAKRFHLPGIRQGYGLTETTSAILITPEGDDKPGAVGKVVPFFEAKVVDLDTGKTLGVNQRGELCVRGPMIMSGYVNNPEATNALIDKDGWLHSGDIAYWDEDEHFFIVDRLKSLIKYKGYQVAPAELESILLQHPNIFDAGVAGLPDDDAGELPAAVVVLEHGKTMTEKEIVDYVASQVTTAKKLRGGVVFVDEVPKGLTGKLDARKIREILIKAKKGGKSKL
#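 Purified P. pyralis luciferase (10nM final) with 10uM D-luciferin and 10uM ATP (Km levels) in 50mM Tris acetate pH 7.5, 10mM Mg acetate, 0.01% Tween-20, 0.05% BSA; qHTS 6-point titration, ~60 µM downward; luminescence read.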
# Rab9 prom act = activators of Rab9 promoter; Huh7 Rab9 promoter-luciferase reporter, luminescence, 24 h; Potency, µM (doses to about 9.22 µM), inactives show at the top dose activation, negative = inhibition, hits mostly activators; hit rate 2.8% among 320,000; AID 485297; also: % of control where 0% means no effect; nearly all actives have a fitted effect of over 60% in size
#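 Promoter activation is measured as luciferase luminescence in Huh7 cells stably transfected with a Rab9 promoter–luciferase construct, following 24 h compound exposure at 37 °C and 10 min reagent incubation at ambient temperature.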
# ELG1 genotoxic = genotoxicity induction in ELG1-luciferase HEK293T cells. hit rate 1.3% among 330,000. Potency, µM (highest dose often 46 µM), for inactives: at the highest dose activity change, positive = activation, hits mostly activators. HEK293T ELG1-luciferase reporter, luminescence, 16 h. AID 504466; also: % of control where 0% means no effect; nearly all actives have a fitted effect of over 60% in size
#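 Cells (2,000/well) expressing the ELG1-luciferase fusion are dosed by pin tool and kept 16 hr at 37 °C, 5% CO2. Signal comes from ONE-Glo luciferase reagent after 30 min at room temperature.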
# * marks the source's active call; other numbers are inactive results; ? = inconclusive; . = no result given; [ ] = remark or other dose. Hits are enriched below; roughly 9.3% of the tested compounds scored in any of these assays. Calls follow the shape of the dose curve; as a rule, active = well fitted curve in the direction sought with a large enough effect; inconclusive = small, poorly fitted or top-dose-only effect, or another doubt; inactive = no such curve, though single readings can be large; an effect the other way counts as inactive or inconclusive. Potency is read from the fitted curve at half-maximal effect.
SMILES,ELG1 DNA repair,NPC1 prom act,SMN2 splice up,FLuc counter,Rab9 prom act,ELG1 genotoxic
Oc1ccc(Br)cc1-c1cc(-c2ccccc2Cl)[nH]n1,?,-4.2%,.,?,-8.0%,-0.4%
O=c1[nH]c(-c2ccc(-c3cccc(Cl)c3)o2)nc2ccccc12,?,.,.,.,.,2.59µM*
CCCC(=O)N1CCCC(c2nc(-c3cccc(OC)c3)no2)C1 (stereo unspecified),?,3.55µM*,11.2µM*,9.53µM*,1.41µM*,?
CCOc1cc(/C=C/c2ccc3cccc([N+](=O)[O-])c3n2)ccc1OCC(=O)N(C)C,16.4µM*,-2.6%,-26.5%,?,-12.3%,-16.7%
CC(C)C(NC(=O)c1ccc(F)cc1)C(=O)N1CCC1 (stereo unspecified),6.2%,-1.1%,.,0.2%,-5.9%,-3.0%
CCOC(=O)c1ccc(-n2c(C)ccc2C)cc1,-2.3%,-1.8%,20.1%,-10.9%,-2.0%,12.1%
COc1ccc(NC(=O)CSc2nc3[nH]c(=O)[nH]c(=O)c3s2)cc1OC,?,0.0%,.,-8.1%,5.3%,5.1%
O=C(N/N=C/C(Br)=C/c1ccccc1)c1ccccc1[N+](=O)[O-],6.6%,-3.2%,.,?,-0.3%,3.4%
CCCCNc1c(-c2ccc(-c3ccc(C(C)=O)cc3)c(OC)c2)nc2cnccn12,9.2µM*,-0.1%,.,-14.0%,-6.8%,-29.8%
O=C(NNC(=O)c1ccc2ccccc2c1O)NC1CCCCC1,11.4%,-3.3%,.,-0.2%,9.6%,0.3%
CCN(CC)C(=O)Nc1cnc2ccccc2c1,?,10.2%,-4.1%,?,?,6.8%
CCCc1cc2c(OC(=O)CC)c(-c3ccc(C(=O)OCC)o3)c(=O)oc2cc1OC,11.6%,2.2%,9.4%,23.9µM*,-6.1%,-0.4%
CCN(CC(=O)Nc1ccc2c(c1)OCCO2)C(=O)COc1cc(C)ccc1Cl,-15.3%,0.5%,.,-16.8%,-3.9%,0.0%
CCn1c2ccccc2c2cc(NC(=O)COC(=O)c3ccccc3F)ccc21,22.0%,-2.0%,-51.4%,-0.6%,-5.1%,?
COc1ccc(C(=O)Nc2ccc(C3CC3(Cl)Cl)cc2)cc1 (stereo unspecified),?,25.0%,.,1.51µM*,?,13.6%
Fc1ccc(-c2ccc(CNCCSc3nnnn3-c3ccccc3)o2)cc1,.,.,.,-19.7%,.,.
CCc1ccc(NC(=O)N2CCC(c3ccccc3)C2)cc1 (stereo unspecified),?,1.12µM*,25.1µM*,6.75µM*,0.891µM*,?
CC(/C=C1\SC(=S)N(CCC(=O)Nc2ccccc2O)C1=O)=C\c1ccccc1,-2.2%,5.6%,.,2.4%,7.2%,-2.0%
O=C(O)c1ccc(/C=N/N2CCN(c3ccccc3)CC2)cc1,?,1.12µM*,.,4.26µM*,1.41µM*,15.2%
COc1ccc(NC(=O)c2ccco2)cc1NC(=O)c1ccccc1F,17.3%,-0.3%,.,-11.8%,0.7%,3.0%
Cc1ccccc1NC(=O)c1cccc(NC(=O)CCC(=O)O)c1,7.5%,-4.8%,.,1.3%,-3.6%,-0.6%
O=C(CN1C(=O)/C(=C/c2cccc(Br)c2)SC1=S)NCCCN1CCOCC1,28.8%,5.2%,.,21.3µM*,6.5%,-2.6%
Cc1ccc(NC(=S)N2CCN(C(=O)C3CCCO3)CC2)c(C)c1 (stereo unspecified),0.1%,-4.3%,-11.8%,0.2%,12.1%,3.6%
COc1ccc(CNC(=O)CN2C(=O)c3ccccc3C2=O)cc1,10.6%,-2.4%,.,?,1.7%,1.7%
CN(C)S(=O)(=O)c1cccc(C(=O)NCC2CCCCC2)c1,-5.9%,3.2%,.,-3.0%,0.0%,5.2%
SMILES,ELG1 DNA repair,NPC1 prom act,SMN2 splice up,FLuc counter,Rab9 prom act,ELG1 genotoxic
COc1cccc(CC2(CO)CCN(C(=O)NCCc3ccccc3)CC2)c1,?,-1.0%,.,-2.3%,-8.2%,-6.9%
C=CCn1c(SCC(=O)c2cccs2)nc2sc(CC)cc2c1=O,20.6µM*,-3.6%,-42.6%,3.6%,-0.1%,-21.7%
COc1ccc(C(=O)/C(=C/c2cccs2)c2nc3ccccc3o2)cc1,?,3.98µM*,-71.8%,-12.5%,3.55µM*,?
Cc1ccc(C)c(N2N=C(C(=O)Nc3ccccc3N3CCOCC3)CCC2=O)c1,14.6µM*,-1.0%,.,4.2%,-1.5%,-11.0%
Cc1ccc(C2=CC(c3ccccc3C)n3c(nc4ccccc43)N2)cc1 (stereo unspecified),.,.,.,6.01µM*,.,.
O=C(Nc1ccccn1)c1sc2cccc(F)c2c1Cl,?,?,2.51µM*,0.379µM*,?,?
O=Cc1cccc(OCc2cccc3ccccc23)c1,?,2.82µM*,.,26.9µM*,3.98µM*,?
COc1ccc(C(=O)N/N=C/c2ccc3cccc(O)c3n2)cc1,?,-6.1%,.,?,-7.0%,-4.7%
N#C/C(=C(/O)COc1ccc(Cl)cc1)c1nc2ccccc2s1,?,3.6%,-14.7%,23.9µM*,-1.7%,-9.5%
N=C1C2=C3Sc4ccccc4N3CCCC2=NN1c1cccc(S(=O)(=O)O)c1,?,-3.7%,.,19µM*,-2.0%,-0.7%
C=CCOC(=O)c1c(C)nc2cc3c(cc2c1C)OCO3,?,18.6%,?,16.9µM*,24.3%,7.0%
CN(C)c1ccc(/C=N/NC(=O)C2CC2c2ccccc2)cc1 (stereo unspecified),3.1%,-7.5%,.,?,0.6%,5.1%
O=C(NCCc1ccccc1)c1ccc(Br)o1,?,?,27.9%,?,3.98µM*,?
COc1cccc(C(=O)NCC(=O)N/N=C(C)\C=C\c2ccccc2)c1,0.0%,-5.4%,-22.5%,-18.3%,1.8%,-12.9%
COc1ccc(-c2ccc(/C=N/N3C(=O)C4C5C=CC(C6CC56)C4C3=O)o2)c([N+](=O)[O-])c1 (stereo unspecified),18.4µM*,-7.5%,-4.9%[1.84 µM],?,-8.8%,-5.8%
CC(=O)Nc1ccc(NC(=O)c2ccc(-c3ccccc3Cl)o2)cc1,7.7%,6.3%,.,-18.6%,?,?
FC(F)(F)c1ccc(C2Nc3cccc4cccc(c34)N2)cc1,3.1%,14.7%,-6.9%,?,22.8%,-2.4%
Cn1c(SCC(=O)NCc2ccc3c(c2)OCO3)nc2scc(-c3cccs3)c2c1=O,13µM*,-0.8%,-18.6%,-0.9%,-1.3%,-0.2%
CCc1ccc(-n2c(=O)c3c(C)c(C(=O)N(C)C)sc3n(CC(=O)NCC3CCCO3)c2=O)cc1 (stereo unspecified),2.1%,-0.5%,11.4%,-3.3%,-1.7%,-0.3%
